# Laboratory results published in PubChem BioAssay.
# Values joined by “and” are separate entries in the source; they are usually repeats but may differ in a detail not shown here. Equal values may be shown once. Records with an inconclusive call do not appear. For some of these results: Entries with a potency or affinity are not part of this list. Some compounds were tested as several samples or in several runs, with calls that do not always agree. Active and inactive are the calls of the source. Unless noted, the rule behind the calls is not given here.
# Tests used:
# [1] = polyglutamine-triggered caspase-3 activation inhibitors, cell-based (AID 1583); details: polyglutamine-induced caspase-3 activation, cell assay; stronger effect = higher value;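 tested at 10 µM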
# [2] = suppressors of polyQ aggregation in yeast, 75Q-TubU reporter (AID 1593); details: Yeast 75Q polyglutamine aggregation reporter
# [3] = rescue of polyQ-huntingtin neuronal dysfunction in worms, whole organism, C. elegans mechanosensory neurons, N-terminal huntingtin (AID 1599); details: touch response, stronger effect = higher value
# [4] = inhibitors of mitochondrial cytochrome c release, biochemical, purified mitochondria (AID 1603); details: stronger effect = lower value;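 note: mouse liver mitochondria challenged with calcium chloride; signal normalized to the plate average as 100%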
# [5] = inhibitors of polyQ protein aggregation (AID 1604); details: polyglutamine-induced protein aggregation inhibition assay; stronger effect = higher value; tested at 2.5 µM
# [6] = enhancers of glutamate uptake in motor neurons, MN-1 cell line (AID 1612); details: MN-1 motor neuron cells, stronger effect = higher value;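 note: tested at 1 µM final; 0% = mean of DMSO vehicle wells on each plate; positive means more glutamate uptake than control and negative means less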
# [7] = reducers of polyQ inclusions in PC12 cells, cell-based, NGF-treated PC12, GFPQ80 (AID 1614); details: PC12 NGF-treated GFP-polyQ80 inclusion reduction;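 note: lower means fewer inclusions and 0 means no inclusions at all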
# [8] = suppressors of polyglutamine aggregation in yeast, 75Q-TubH (AID 1616); details: S. cerevisiae 75Q-TubH polyglutamine aggregation suppression; stronger effect = higher value
# [9] = liver-stage malaria parasite growth inhibition, primary screen, cell-based, HepG2, luciferase luminescence, HepG2 viability (AID 624349; in the data active = parasite load remaining mostly below about 12%, no sharp cut-off; inactive = mostly above about 10%;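 note: 100% = mean of DMSO negative control wells on the same plate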); details: P. berghei liver stage in HepG2, luciferase luminescence, concentration not given here; parasite load remaining: stronger effect = lower value; viability: measured here: HepG2 viability without parasites
# [10] = Cy5 fluorescence interference with SSB-bound oligo, artefact control for HCV NS3 helicase inhibitor project, biochemical, NIH Clinical Collection, E. coli SSB (AID 743268)
# [11] = test system: Hepatitis C virus NS3 helicase; assay: HCV NS3 helicase inhibitors, primary screen, biochemical, fluorescence polarization, NIH Clinical Collection (AID 743270); details: NS3 helicase binding to Cy5-dT15 DNA, stronger effect = higher value, concentration not given here
# [12] = target: Single-stranded DNA-binding protein (Escherichia coli (strain K12)) (UniProt P0AGE0); assay: E. coli SSB displacement from DNA, counter-screen for HCV NS3 helicase inhibitor project, biochemical, fluorescence polarization, NIH Clinical Collection (AID 743271; in the data active = inhibition above about 28%); details: stronger effect = higher value, concentration not given here
# [13] = fluorescence interference in NS3h assay format, artefact control for HCV NS3 helicase inhibitor project, biochemical, NIH Clinical Collection (AID 743272); details: fluorescence interference counterscreen, stronger effect = lower value;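 note: HCV NS3 helicase with a Cy5 labelled single stranded DNA probe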
# [14] = test system: Neuropilin-2 / VEGF-C interaction (human); assay: inhibitors of NRP2–VEGF-C binding, biochemical, microplate binding format, z-score (AID 743281); details: microplate NRP2/VEGF-C binding assay; stronger effect = lower value
# [15] = stimulators of nuclear beta-catenin in C2C12, primary screen, imaging, WNT3A-conditioned medium, mouse C2C12, NPC library (AID 1117326; in the data active = nuclear beta-catenin stimulation mostly above about 4.2%, no sharp cut-off; inactive = mostly below about 10%); details: stronger effect = higher value
# [16] = stimulators of insulin release from INS-1E, primary screen, cell-based, 5 mM glucose, NPC library (AID 1117329;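 active = compound raises insulin release from rat beta cells at 5 mM glucose, no numeric limit stated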); details: rat INS-1E insulin secretion, at 10 µM, stronger effect = higher value
# [17] = growth inhibition of GSK3B-pretreated HCT116 cells – cell-based, CellTiter-Glo, 0.2 to 20 µM (AID 1117336;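 active = compounds lowering colon cancer cell viability after pretreatment blocking the GSK3B kinase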); details: HCT116 viability after GSK3B inhibitor, at 20 µM, stronger effect = higher value
# [18] = inhibition of endothelial tube formation, primary screen, imaging, VEGF stimulated, CD31 staining, tube area, NPC library (AID 1117340;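 active = compound that reduces growth-factor-driven endothelial tube area in a mixed cell culture, no cutoff stated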); details: VEGF-stimulated ADSC/ECFC co-culture, at 10 µM, stronger effect = higher value
# [19] = glucagon-like peptide 1 release enhancers, primary assay, NCI-H716 cell line, NPC library (AID 1117341;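 active = compound raises GLP1 secretion from the human gut endocrine cells, with no numeric limit stated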); details: NCI-H716 cells, at 10 µM, stronger effect = higher value
# [20] = HCT116 colon cancer cell growth inhibition, primary screen, CellTiter-Glo luminescence, NPC library (AID 1117342;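 active = compounds that lower survival of HCT116 colon cancer cells in the luminescence readout, no numeric limit stated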); details: at 20 µM (top of the series)
# [21] = CellTiter-Glo luminescent readout of SW480 viability loss, NPC library primary (AID 1117343;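 active = compounds that lower viability of the colon cancer cells in the luminescence readout, with no numeric limit stated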); details: CellTiter-Glo luminescence; at 20 µM (top of the series)
# [22] = decreased DLD-1 cellular survival, CellTiter-Glo luminescent readout, NPC compound collection, primary HTS (AID 1117346;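 active = compounds that lower survival of DLD-1 colon cancer cells in the luminescence readout, no cutoff given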); details: DLD-1 viability, CellTiter-Glo luminescence; at 20 µM (top of the series)
# [23] = target: 6-phosphogluconate dehydrogenase, decarboxylating (Homo sapiens) (UniProt P52209); assay: 6PGD enzyme inhibitors, primary screen, biochemical, human, recombinant enzyme, NADPH absorbance (AID 1159550;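 active = at least 20% inhibition of 6-phosphogluconate dehydrogenase activity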); details: recombinant 6PGD, NADPH absorbance 341 nm; at 10 µM; stronger effect = higher value
# 6-phosphogluconate dehydrogenase, decarboxylating (Homo sapiens), sequence (P52209 whole entry, looked up): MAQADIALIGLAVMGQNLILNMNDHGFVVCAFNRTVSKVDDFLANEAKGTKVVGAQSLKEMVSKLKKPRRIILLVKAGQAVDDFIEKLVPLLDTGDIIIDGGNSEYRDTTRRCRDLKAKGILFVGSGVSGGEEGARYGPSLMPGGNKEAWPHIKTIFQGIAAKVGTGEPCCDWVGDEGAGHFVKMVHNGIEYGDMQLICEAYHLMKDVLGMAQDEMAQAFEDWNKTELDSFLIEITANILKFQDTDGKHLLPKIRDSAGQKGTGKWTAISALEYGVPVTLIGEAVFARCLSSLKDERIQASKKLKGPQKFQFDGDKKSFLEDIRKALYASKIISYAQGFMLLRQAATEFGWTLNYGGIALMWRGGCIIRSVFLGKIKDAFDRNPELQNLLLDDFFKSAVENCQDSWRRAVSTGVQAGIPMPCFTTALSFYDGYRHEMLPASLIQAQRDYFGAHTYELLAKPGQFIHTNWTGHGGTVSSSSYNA
# [24] = modulation of C. elegans fzo-1 (AID 1259413);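 note: fzo-1 mutant C. elegans worms in liquid wells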; details: C. elegans fzo-1 modulator screen, mean read-out; stronger effect = higher value
# [25] = differential killing of epithelial or mesenchymal cells, primary screen, imaging, PC-3E GFP, TEM4-18 mCherry, co-culture (AID 1345086;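 active = compounds killing one labelled cell type while sparing the other, by normalised counts and ratio limits, not self-fluorescent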;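 for all read-outs here: cells exposed to compound for 72 h before imaging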;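 for red/green cell ratio (normalised): normalised mesenchymal count divided by normalised epithelial count so high means epithelial killing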); details: imaging cell counts, at 1 µM; for red/green cell ratio (normalised): actives lie on both sides, counts scaled to control wells, 1 = unselective
# [26] = sensitizers of A549 cells to miR-34 induction, primary screen, imaging, A549 dox-inducible miR-34, nuclei and caspase counts (AID 1347080;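 active = compounds whose cell count with miR-34 switched on is under 0.7 times the count with it off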); details: A549 miR-34 inducible, Hoechst nuclei count, 48 h
# [27] = survival rescue of mitochondrial mutant cells in low glucose, primary screen, MELAS cybrids, Rieske KO mouse fibroblasts, CellTiter-Glo (AID 1508586;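 active = mean z-score across replicates of 1.96 or higher in either the MELAS or the Rieske mutant cell line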;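 note: z relative to plate mean and SD of compound and empty wells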)
# [28] = target: NAD(+) hydrolase SARM1 (Homo sapiens) (UniProt Q6SZW1); assay: SARM1 TIR NADase inhibitors, cell lysate, NAD-Glo luminescence (AID 1508614;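 active = compound whose remaining NAD level is above about 45 nM, limit read from the data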;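 note: higher remaining NAD means stronger inhibition of SARM1 NADase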); details: SAM-TIR HEK293T lysate NADase, at 1 µM, stronger effect = higher value
# NAD(+) hydrolase SARM1 (Homo sapiens), sequence (Q6SZW1 whole entry, looked up, the tested form may be a part): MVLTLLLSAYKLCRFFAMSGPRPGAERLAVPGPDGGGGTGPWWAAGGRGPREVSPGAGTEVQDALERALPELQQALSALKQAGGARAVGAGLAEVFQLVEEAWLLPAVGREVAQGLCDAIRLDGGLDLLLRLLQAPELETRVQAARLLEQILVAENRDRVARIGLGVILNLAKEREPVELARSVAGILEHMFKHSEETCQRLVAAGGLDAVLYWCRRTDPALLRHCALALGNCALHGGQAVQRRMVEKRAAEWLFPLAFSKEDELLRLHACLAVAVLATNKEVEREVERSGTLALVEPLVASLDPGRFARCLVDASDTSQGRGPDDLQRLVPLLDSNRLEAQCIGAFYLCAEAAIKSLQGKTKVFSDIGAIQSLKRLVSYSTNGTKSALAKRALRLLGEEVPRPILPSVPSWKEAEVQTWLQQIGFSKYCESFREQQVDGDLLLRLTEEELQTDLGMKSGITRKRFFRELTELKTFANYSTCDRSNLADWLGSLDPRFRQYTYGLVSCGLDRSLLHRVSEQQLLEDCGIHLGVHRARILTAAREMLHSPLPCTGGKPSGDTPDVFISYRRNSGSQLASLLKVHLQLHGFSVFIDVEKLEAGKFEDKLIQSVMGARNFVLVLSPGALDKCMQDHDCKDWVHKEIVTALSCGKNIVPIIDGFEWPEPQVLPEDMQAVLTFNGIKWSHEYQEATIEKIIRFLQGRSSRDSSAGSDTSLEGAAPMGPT
# [29] = target: Mitogen-activated protein kinase 7 (Homo sapiens) (UniProt Q13164); assay: ERK5 transactivation activators in reporter cells, primary screen, cell-based, HTS (AID 1508626;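 active = luciferase signal above three times the same-plate solvent-only control wells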;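 note: luciferase driven by Gal4-ERK5 fusion binding five Gal4 sites before minimal TATA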); details: HeLa Gal4-ERK5 transactivation, 18 h, at 5 µM, stronger effect = higher value
# Mitogen-activated protein kinase 7 (Homo sapiens), sequence (Q13164 whole entry, looked up, the tested form may be a part): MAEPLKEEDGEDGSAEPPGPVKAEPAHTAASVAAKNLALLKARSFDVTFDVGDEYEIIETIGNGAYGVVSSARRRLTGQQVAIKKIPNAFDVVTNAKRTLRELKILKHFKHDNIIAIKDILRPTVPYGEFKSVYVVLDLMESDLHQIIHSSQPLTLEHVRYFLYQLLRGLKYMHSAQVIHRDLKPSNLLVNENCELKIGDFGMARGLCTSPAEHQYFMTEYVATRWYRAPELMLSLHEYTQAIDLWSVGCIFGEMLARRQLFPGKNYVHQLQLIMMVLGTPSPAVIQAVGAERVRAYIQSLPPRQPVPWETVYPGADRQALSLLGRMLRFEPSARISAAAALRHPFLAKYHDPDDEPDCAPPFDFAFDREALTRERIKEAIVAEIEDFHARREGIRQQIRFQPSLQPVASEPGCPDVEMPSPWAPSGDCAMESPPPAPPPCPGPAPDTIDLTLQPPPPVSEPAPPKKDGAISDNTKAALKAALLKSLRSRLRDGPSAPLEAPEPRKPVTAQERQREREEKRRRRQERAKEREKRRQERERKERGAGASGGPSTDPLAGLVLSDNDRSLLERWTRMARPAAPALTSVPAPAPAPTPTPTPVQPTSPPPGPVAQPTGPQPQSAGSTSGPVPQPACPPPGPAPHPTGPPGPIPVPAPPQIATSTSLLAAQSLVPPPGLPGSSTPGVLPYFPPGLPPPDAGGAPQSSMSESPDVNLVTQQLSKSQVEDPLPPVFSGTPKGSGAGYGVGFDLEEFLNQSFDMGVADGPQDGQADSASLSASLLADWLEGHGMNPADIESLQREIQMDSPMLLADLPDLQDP
# [30] = viability rescue of complex I mutant cybrids, primary screen, cell-based, galactose medium, ATP luminescence (AID 1645843;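 active = z-score of at least 1.8 in each of two replicates, scored against plate mean and spread of sample wells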;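 note: positive z means more ATP and so rescue of galactose-driven cybrid death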); details: complex I mutant cybrid cells, 72 h, stronger effect = higher value
# [31] = test system: F380Y; assay: modulators of BK channel variants, profiling panel, selectivity assay, cell-based, U2OS BacMam, thallium flux, beta subunits (AID 1259406;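 active = thallium flux through the channel raised or lowered by more than 3 SD from vehicle-only wells, actives on both sides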;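 note: initial slope of Thallos dye fluorescence rise after thallium is added; log ratio against the mean of 0.3% DMSO vehicle wells on the same plate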); details: at 30 µM
# [32] = test system: F380Y/beta2Delta; assay: as above; details: at 30 µM
# [33] = target: Calcium-activated potassium channel subunit alpha-1 (Homo sapiens) + Leucine-rich repeat-containing protein 26 (Homo sapiens) (UniProt Q12791+Q2I0M4); assay: as above; details: F380Y/Slo1WT/gamma1, at 30 µM
# Calcium-activated potassium channel subunit alpha-1 (Homo sapiens) + Leucine-rich repeat-containing protein 26 (Homo sapiens), sequence (Q2I0M4 whole entry, looked up, one chain of several): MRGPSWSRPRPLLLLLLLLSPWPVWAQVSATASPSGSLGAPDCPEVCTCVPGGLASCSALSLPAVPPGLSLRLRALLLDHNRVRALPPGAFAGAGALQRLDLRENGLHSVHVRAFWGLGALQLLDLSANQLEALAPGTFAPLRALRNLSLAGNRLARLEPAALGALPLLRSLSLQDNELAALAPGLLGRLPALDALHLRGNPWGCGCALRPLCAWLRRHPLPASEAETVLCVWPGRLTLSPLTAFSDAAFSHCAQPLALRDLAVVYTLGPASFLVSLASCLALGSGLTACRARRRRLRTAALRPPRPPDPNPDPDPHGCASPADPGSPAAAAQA
# [34] = test system: R275C; assay: as above; details: at 30 µM
# [35] = test system: R275C/beta1; assay: as above; details: at 30 µM
# [36] = test system: R275C/beta2Delta; assay: as above; details: at 30 µM
# [37] = circadian clock period modulators, cell-based, LOPAC library, luminescence reporter (AID 2774); details: circadian reporter cells, at 7 µM, actives lie on both sides;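 note: values are relative to mean of DMSO wells on each plate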
# [38] = hESC survival regulators, cell-based (AID 493140); details: human embryonic stem cell survival screen; stronger effect = higher value;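 note: cells exposed to compounds for four days before counting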
# [39] = test system: Hepatitis C virus NS3 helicase; assay: HCV NS3 helicase inhibitors, primary screen, biochemical, fluorescence polarization, LOPAC1280 library (AID 687035; in the data active = inhibition above about 37%); details: Purified HCV NS3 helicase, Cy5-dT15 ssDNA binding fluorescence polarization; stronger effect = higher value; concentration not given here
# [40] = Cy5 fluorescence quenching or enhancement artefacts, artefact control for HCV NS3 helicase inhibitor project, biochemical, LOPAC1280 (AID 687037); details: Cy5-DNA-NS3h complex fluorescence interference counterscreen
# [41] = test system: Aerobactin synthetase IucA (Klebsiella pneumoniae); assay: IucA aerobactin synthetase inhibitors, biochemical, Tocris library, absorbance (AID 1345561); details: purified IucA enzyme assay, absorbance (OD) read-out; stronger effect = lower value;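 tested at 8 µM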;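 note: 100% = enzyme without compound and 0% = no enzyme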
# [42] = growth inhibition of DIPG glioma cells, dose response, cell-based, SU-DIPG-XVII, MIPE5.0, CellTiter-Glo, qHTS (AID 1347060; cut-off not given, nearly all actives have AC50 up to about 26 µM); details: SU-DIPG-XVII viability, CellTiter-Glo ATP luminescence
# [43] = growth inhibition of DIPG glioma cells, dose response, cell-based, SU-DIPG-IV, MIPE4.0, CellTiter-Glo, qHTS (AID 1347063; cut-off not given, nearly all actives have AC50 up to about 30 µM;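 note: compound exposure lasted 48 hours before the viability readout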); details: SU-DIPG-IV viability, CellTiter-Glo ATP luminescence
# [44] = growth inhibition of DIPG glioma cells, dose response, cell-based, SU-DIPG-XIII, MIPE5.0, CellTiter-Glo, qHTS (AID 1347064; cut-off not given, nearly all actives have AC50 up to about 23 µM); details: SU-DIPG-XIII viability, CellTiter-Glo ATP luminescence
# [45] = viability loss in pontine glioma line – cell-based, SU-DIPG-XXV, MIPE5.0, CellTiter-Glo, qHTS, dose response (AID 1347065; cut-off not given, nearly all actives have AC50 up to about 26 µM;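 note: cells exposed to compound for 48 hours before ATP readout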); details: CellTiter-Glo ATP luminescence
# [46] = SU-DIPG-VI glioma cell viability, MIPE4.0 library, CellTiter-Glo luminescence, qHTS (AID 1347066; cut-off not given, nearly all actives have AC50 up to about 30 µM;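 note: cells exposed to compound for 48 hours before readout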); details: CellTiter-Glo ATP luminescence
# [47] = SU-DIPG-XXV glioma cell viability, MIPE5.0 library, qHTS (AID 1347068; cut-off not given, nearly all actives have IC50 up to about 30 µM)
# [48] = phospholipid biosynthesis inhibitors in animal cells, primary screen, cell-based, LOPAC library, screen 4 (AID 1347384); details: phospholipid biosynthesis inhibition screen, at 10 µM
# [49] = measured here: epithelial PC-3E GFP cell survival
# [50] = measured here: mesenchymal TEM4-18 mCherry cell survival
# [51] = MELAS cybrid survival, CellTiter-Glo 48 h, stronger effect = higher value
# [52] = Rieske KO mouse fibroblast survival, CellTiter-Glo 72 h
smiles,measurement,setting,value
CN(C)CCN(Cc1ccccc1)c1ccccn1,inhibition,[1],16.8%
same,score,[2],1.31
same,rescue above control,[3],2.67
same,cytochrome c release ratio,[4],1.13
same,inhibition of aggregation,[5],79.6%
same,glutamate uptake change,[6],-25.1%
same,inclusion score,[7],2
same,aggregation suppression score,[8],1.09
same,parasite load remaining,[9],50.9% (inactive) and 109% (inactive)
same,viability,[9],82.5% and 67.3%
same,fluorescence ratio,[10],1.01 (inactive)
same,inhibition,[11],0.4% (inactive)
same,inhibition,[12],-0.87% (inactive)
same,fluorescence ratio,[13],0.93 (inactive)
same,z-score,[14],-0.192 (inactive)
same,nuclear beta-catenin stimulation,[15]; at 10 µM,1.1% (inactive)
same,nuclear beta-catenin stimulation,"[15]; stimulation, at 2 µM",0.8%
same,insulin secretion stimulation,[16],13% (inactive)
same,viability decrease,[17],-23.2% (inactive)
same,tube area decrease,[18],5.3% (inactive)
same,GLP1 secretion stimulation,[19],4.8% (inactive)
same,inhibition of viability,[20],13.3% (inactive)
same,viability decrease (inhibition),[21],-2.1% (inactive)
same,viability decrease (inhibition),[22],-41.1% (inactive)
same,inhibition,[23],4.76% (inactive)
same,mean signal,[24],272 (inactive)
same,red/green cell ratio (normalised),[25],0.96 (inactive)
same,normalised cell number,[25]; [49],1.02
same,normalised cell number,[25]; [50],0.99
same,fold change,"[26]; stronger effect = lower value, cell number ratio, induced over uninduced",1.02 (inactive) and 1.23 (inactive) and 0.865 (inactive)
same,fold change,[26]; measured here: relative caspase fold change +Dox/-Dox,1.94 and 0.367 and 2.89
same,cell count,"[26]; measured here: total cells with miR-34 induction, stronger effect = lower value",10300 and 8350 and 10800
same,cell count,[26]; measured here: total cells without miR-34 induction,10100 and 6800 and 12500
same,z-score,[27]; [51],-0.152 (inactive) and -0.218 (inactive)
same,z-score,[27]; [52],-0.132 and 0.37
same,remaining NAD,[28],10 nM (inactive)
same,luciferase signal,[29],32 AU (inactive)
same,z-score,[30],0.73 (inactive)
same,log fold change Tl+ flux,[31],-0.114 (active)
same,log fold change Tl+ flux,[32],-0.027 (inactive)
same,log fold change Tl+ flux,[33],0.0226 (inactive)
same,log fold change Tl+ flux,[34],0.027 (inactive)
same,log fold change Tl+ flux,[35],0.0111 (inactive)
same,log fold change Tl+ flux,[36],-0.0395 (inactive)
Cc1c(OCC(F)(F)F)ccnc1CS(=O)c1nc2ccccc2[nH]1 (stereo not drawn),inhibition,[1],-8.62%
same,score,[2],0
same,rescue above control,[3],4.9
same,cytochrome c release ratio,[4],0.73
same,inhibition of aggregation,[5],29.4%
same,glutamate uptake change,[6],-0.46%
same,inclusion score,[7],2
same,aggregation suppression score,[8],-0.00244
same,period change,[37],-0.035 h (inactive)
same,survival,[38],14.6 (inactive)
same,inhibition,[39],-2% (inactive)
same,fluorescence ratio (interference),[40],1 (inactive)
same,fluorescence ratio,[10],0.95 (inactive)
same,inhibition,[11],1.53% (inactive)
same,inhibition,[12],1.18% (inactive)
same,fluorescence ratio,[13],0.94 (inactive)
same,z-score,[14],0.0966 (inactive)
same,nuclear beta-catenin stimulation,[15]; at 10 µM,5.4% (inactive)
same,nuclear beta-catenin stimulation,"[15]; stimulation, at 2 µM",2.1%
same,insulin secretion stimulation,[16],0.9% (inactive)
same,viability decrease,[17],27.8% (inactive)
same,tube area decrease,[18],32.8% (inactive)
same,GLP1 secretion stimulation,[19],-1.8% (inactive)
same,inhibition of viability,[20],54.6% (active)
same,viability decrease (inhibition),[21],13.2% (inactive)
same,viability decrease (inhibition),[22],-8.8% (inactive)
same,inhibition,[23],-1.09% (inactive)
same,mean signal,[24],250 (inactive)
same,red/green cell ratio (normalised),[25],1.36 (inactive) and 1.09 (inactive)
same,normalised cell number,[25]; [49],0.7 and 1.26
same,normalised cell number,[25]; [50],0.95 and 1.36
same,remaining activity,[41],87.5% (inactive)
same,outcome,[42],inactive
same,outcome,[43],inactive
same,outcome,[44],inactive
same,outcome,[45],inactive
same,outcome,[46],inactive
same,outcome,[47],inactive
same,outcome,[48],inactive
same,z-score,[27]; [51],-0.355 (inactive) and 2.16 (active)
same,z-score,[27]; [52],0.886 and 0.276
same,remaining NAD,[28],10 nM (inactive)
same,luciferase signal,[29],60 AU (inactive)
same,z-score,[30],-1.12 (inactive) and -0.8 (inactive) and -0.405 (inactive)
